Source: PubChem BioAssay (NCATS)
Results filed as inconclusive are left out. Entries that show only a call come without a potency. Unmarked numbers belong to inactive results. The source made the active and inactive calls. The call rests on the fitted dose curve; in most records, active means well fitted cell-killing curve with a large enough effect; inconclusive means small, poorly fitted or top-dose-only effect; inactive means no such curve, though single readings can be large or run the other way. Starred links: 1 amine or outer side, 2 acyl side, 3 side chain; linkers in the order of their positions; H or OH if unused. Positions of bridges follow the written chain, without caps; N, C: chain ends. Non-standard residues stand in square brackets, D forms with d. Residues, ends and D or L forms follow the SMILES beside them. Chains are numbered I, II in the order given. *: point of attachment. Actinocin(9to1) = Cc1c2oc3c(C)ccc(C(=O)[*:1])c3nc-2c(C(=O)[*:2])c(N)c1=O; NMeV = CN[CH](C(=O)O)C(C)C; Nva = CCC[C@H](N)C(=O)O; Cbz = O=C(OCc1ccccc1)*; Sar = CNCC(=O)O

test: qHTS of pediatric cancer cell lines to identify multiple opportunities for drug repurposing: Primary screen for Rh30 cells (AID 1347107); conditions: Rh30 rhabdomyosarcoma viability, CellTiter-Glo luminescence, 48 h; series mostly up to 46 µM; further: nearly all actives have a fitted effect of over 75% in size
Text: Drug repurposing or repositioning has been offered as a strategy for drug development in oncology programs. This approach has special potential for childhood cancers and other rare or orphan diseases, where the expected return on new drug development has been a disincentive to pharmaceuticals.
In this project we exploit the poly-pharmacology of drugs to discover new indications via phenotypic screening of a panel of 19 well-characterized cell lines derived from solid tumors seen in children and adolescents. The goal is to identify approved drugs with previously unrecognized anticancer properties that has the potential to reveal new mechanisms and biological processes involved in carcinogenesis or drug resistance. We employed a titration-based paradigm (quantitative high-throughput screening or qHTS), where all compounds were tested at multiple concentrations for their effect on cell viability. Concentration-response curves (CRCs) were derived directly from the primary screen, and both potency and efficacy values were used to identify compounds with robust bioactivity profiles. We screened the NIH Chemical Genomics Center (NCGC) Pharmaceutical Collection (NPC) and Mechanism Interrogation Plate (MIPE) small molecule collections of approved and investigational compounds against these cell lines; and measured metabolically active cells after 48 hours of compound treatment as a proxy for cell viability.
Assay Submitter: Nathalia J. Martinez, National Center for Advancing Translational Sciences, National Institutes of Health, Rockville, MD, USA; email: natalia.martinez@nih.gov
[1] Shen, M et al. Quantitative high-throughput phenotypic screening of pediatric cancer cell lines identifies multiple opportunities for drug repurposing. Oncotarget 2017 Dec 19;9(4):4758-4772. PMID 29435139.
The cells were obtained from University of North Carolina (UNC), Pediatric Preclinical Testing Program (PPT), and Coriell Institute (CI).
qHTS cell viability assay:
Cells were assayed in growth media at a density of 500-1,000 cells/well. Five microliters of cells were dispensed into 1,536-well, white, solid-bottom, TC-treated plates (Greiner Bio One) using a multidrop dispenser and incubated at 37 degrees C, 5% CO2, under a humidified atmosphere for 5 hours. Twenty-three nanoliters of compounds and controls (neutral control DMSO or positive control bortezomib at final concentration of 2.3 µM) were subsequently transferred by Kalypsys pintool. For primary screens, the MIPE collection was tested at 11-point dilutions (final concentrations range from 0.78 nM to 46 µM) and the NPC collection at 8-point dilutions (final concentrations range from 0.59 nM to 46 µM). Compounds tested in follow-up screens were assayed at 11-point dilutions. Cells were incubated for 48 hours, followed by addition of 3 µL of CellTiter-Glo (Promega). After a 15 min incubation at room temperature, samples were analyzed for luminescence intensity using a ViewLux High-throughput CCD imager equipped with clear filters.
Potency means the concentration at half of the fitted maximal effect.

Row | Compound | Potency | activity change, negative = cytotoxic
1 | CCCCCN=C(N)NN=Cc1c[nH]c2ccc(OC)cc12 | inactive | 
2 | CC[C@H](CC[C@@H](C)[C@H]1CC[C@H]2[C@@H]3CC=C4C[C@@H](O)CC[C@]4(C)[C@@H]3CC[C@]12C)C(C)C | inactive | 
3 | c1ccc(CNc2nc(NCc3ccccc3)c3ccccc3n2)cc1 | 23.5 µM (active) | 
4 | Cc1c2oc3c(C)ccc(C(=O)NC4C(=O)NC(C(C)C)C(=O)N5CCCC5C(=O)N(C)CC(=O)N(C)C(C(C)C)C(=O)OC4C)c3nc-2c(C(=O)NC2C(=O)NC(C(C)C)C(=O)N3CCCC3C(=O)N(C)CC(=O)N(C)C(C(C)C)C(=O)OC2C)c(N)c1=O (stereo not given) (I: TVP[Sar][NMeV] / II: TVP[Sar][NMeV]; ester I:1-I:C, II:1-II:C; linker I:N-II:N via Actinocin(9to1); configuration not given here) | inactive | 
5 | CC[C@H]1OC(=O)[C@H](C)[C@@H](O[C@H]2C[C@@](C)(OC)[C@@H](O)[C@H](C)O2)[C@H](C)[C@@H](O[C@@H]2O[C@H](C)C[C@H](N(C)C)[C@@H]2O)[C@](C)(OC)C[C@@H](C)C(=O)[C@H](C)[C@@H](O)[C@]1(C)O | inactive | 
6 | NC1=N[C@H]2[C@H](CS[C@H]2CCCCC(=O)O)N1 | inactive | 
7 | CCOC(=O)C=C[C@H](C[C@@H]1CCNC1=O)NC(=O)[C@@H](CC(=O)[C@@H](NC(=O)c1cc(C)on1)C(C)C)Cc1ccc(F)cc1 | inactive | 
8 | CC(C)c1cc(C(C)C)c(CC(=O)NS(=O)(=O)Oc2c(C(C)C)cccc2C(C)C)c(C(C)C)c1 | inactive | 
9 | CCN1CCN(C(=O)N[C@H](C(=O)N[C@@H]2C(=O)N3C(C(=O)O)=C(CSc4nnnn4C)CS[C@@H]23)c2ccc(O)cc2)C(=O)C1=O |  | 26.1% [at 9.22 µM]
10 | CC(=O)[C@]1(O)Cc2c(O)c3c(c(O)c2[C@@H](O[C@H]2C[C@H](N)[C@@H](O)[C@H](C)O2)C1)C(=O)c1ccccc1C3=O | 4.69 µM (active) | 
11 | N#CNC(=NCCCCCCOc1ccc(Cl)cc1)Nc1ccncc1 | 0.0059 µM (active) | 
12 | COc1ccc(C[C@@H](C)[C@@H](C)Cc2ccc(OC)c(OC)c2)cc1OC | inactive | 
13 | CCN(CC)CCNC(=O)c1c(C)[nH]c(C=C2C(=O)Nc3ccc(F)cc32)c1C | 27 µM (active) | 
14 | N[C@H]1CN(c2c(F)cc3c(=O)c(C(=O)O)cn(C4C[C@@H]4F)c3c2Cl)CC12CC2 (stereo not given in full) | inactive | 
15 | COc1cc2c(cc1O)CCC1C2CC[C@@]2(C)C1CC[C@@H]2O (stereo not given in full) | inactive | 
16 | CC(C=CC1=C(C)CCCC1(C)C)=CC=CC(C)=CC(=O)Nc1ccc(O)cc1 | 42.9 µM (active) | 
17 | COC1=C(OC)C(=O)C(CC=C(C)CCC=C(C)CCC=C(C)CCC=C(C)CCC=C(C)CCC=C(C)CCC=C(C)CCC=C(C)CCC=C(C)CCC=C(C)C)=C(C)C1=O | inactive | 
18 | CC(=O)O[C@H]1C[C@@H]2CC[C@H]3[C@H]4C[C@H]([N+]5(C)CCCCC5)[C@@H](OC(C)=O)[C@@]4(C)CC[C@@H]3[C@@]2(C)C[C@H]1[N+]1(C)CCCCC1 | inactive | 
19 | Cc1cc(O)c2c(c1)C(=O)c1cccc(O)c1C2=O | inactive | 
20 | C[C@H](CCC(=O)O)[C@H]1CCC2C3C[C@H](O)[C@@H]4C[C@H](O)CC[C@]4(C)C3CC[C@@]21C (stereo not given in full) | inactive | 

Row | Compound | Potency | activity change, negative = cytotoxic
21 | CNC(=O)Nc1ccc(-c2nc(N3CC4CCC(C3)O4)c3cnn(C4CCC5(CC4)OCCO5)c3n2)cc1 | 11.8 µM (active) | 
22 | NC(=O)c1cccc(-c2cccc(OC(=O)NC3CCCCC3)c2)c1 | inactive | 
23 | CC(=O)N[C@@H]1[C@H](O[C@@H]2c3ccc(c(Cl)c3)Oc3cc4cc(c3O[C@H]3O[C@H](CO)[C@@H](O)[C@H](O)[C@H]3NC(=O)CCCCCCCC(C)C)Oc3ccc(cc3Cl)C[C@H]3NC(=O)[C@H](N)c5ccc(O)c(c5)Oc5cc(O)cc(c5)[C@H](NC3=O)C(=O)N[C@H]4C(=O)N[C@H]3C(=O)N[C@@H]2C(=O)N[C@@H](C(=O)O)c2cc(O)cc(O[C@H]4O[C@H](CO)[C@@H](O)[C@H](O)[C@H]4O)c2-c2cc3ccc2O)O[C@H](CO)[C@@H](O)[C@@H]1O | inactive | 
24 | CCC[C@@H](C=O)NC(=O)[C@H](CC(C)C)NC(=O)[C@H](CC(C)C)NC(=O)OCc1ccccc1 (Cbz-Leu-Leu-[Nva]-aldehyde) | 4.69 µM (active) | 
25 | CC(C(C)N1CC(=O)NC(=O)C1)N1CC(=O)NC(=O)C1 (stereo not given) | inactive | 
26 | CC[C@]12C=CCN3CC[C@@]4(c5cc([C@@]6(C(=O)OC)C[C@H]7C[C@@H](C(C)(F)F)CN(Cc8c6[nH]c6ccccc86)C7)c(OC)cc5N(C)[C@H]4[C@@](O)(C(=O)OC)[C@H]1OC(C)=O)[C@@H]32 | inactive | 
27 | CC(C)N1[N]C(=C2C=c3cc(O)ccc3=N2)c2c(N)ncnc21 | 5.9 µM (active) | 
28 | COc1cccc2c1C(=O)c1c(O)c3c(c(O)c1C2=O)C[C@@](O)(C(=O)CO)C[C@H]3O[C@H]1C[C@H](N)[C@H](O)[C@H](C)O1 | inactive | 
29 | Cn1cnc(=N)c2[nH]cnc21 | 14.8 µM (active) | 
30 | Cc1cc(C(=O)NOCCO)c(Nc2ccc(I)cc2F)n(C)c1=O | inactive | 
31 | COc1cc(OC)c(NC(=O)Nc2cc(C)on2)cc1Cl | inactive | 
32 | CC1(C)[C@H](O[C@H]2O[C@H](C(=O)O)[C@@H](O)[C@H](O)[C@H]2O[C@@H]2O[C@H](C(=O)O)[C@@H](O)[C@H](O)[C@H]2O)CC[C@@]2(C)[C@H]1CC[C@]1(C)[C@H]2C(=O)C=C2[C@H]3C[C@@](C)(C(=O)O)CC[C@]3(C)CC[C@]21C | inactive | 
33 | COc1cc(C(C)C)c(Oc2cnc(NC(CO)CO)nc2N)cc1I | inactive | 
34 | CCCCCCCCCCCC(CC1OC(=O)C1CCCCCC)OC(=O)C(CC(C)C)NC=O (stereo not given) | inactive | 
35 | COc1ccc(S(=O)(=O)Nc2cccnc2Nc2ccc(O)cc2)cc1 | inactive | 
36 | C=CC[C@@H]1C=C(C)C[C@H](C)C[C@H](OC)[C@H]2O[C@@](O)(C(=O)C(=O)N3CCCC[C@H]3C(=O)O[C@H](C(C)=C[C@@H]3CC[C@H](O)[C@H](OC)C3)[C@@H](C)[C@@H](O)CC1=O)[C@@H](C)C[C@@H]2OC | inactive | 
37 | Cc1coc2c1C(=O)C(=O)c1c-2ccc2c(C)cccc12 | inactive | 
38 | Cc1cnc(NC(=O)Nc2cc(Br)c(C)cc2OC[C@@H]2CNCCO2)cn1 | inactive | 
39 | CCCCCCCN(CC)CCCC(O)c1ccc(NS(C)(=O)=O)cc1 (stereo not given) | inactive | 
40 | COC(=O)C1C2CC3c4[nH]c5cc(OC)ccc5c4CCN3CC2CC(OC(=O)c2cc(OC)c(OC)c(OC)c2)C1OC (stereo not given) | inactive | 
